Sampled rows, rich in hits. Any-hit rate of the full collection: about 4.7%.
SARS 3CLpro inh: SARS-CoV 3CLpro protease inhibition; P0C6X7; recombinant SARS-CoV 3CLpro, quenched FRET peptide cleavage; inhibition, % at 6 µM; hit rate 0.14% among 290,000; in the data active means inhibition above about 12%
Mtb FBA inh: inhibits M. tuberculosis FBA enzyme; hit rate 2.3% among 360,000; inhibition, % at 1 µM; P9WQA3; AID 588726; purified M. tuberculosis FBA, fluorescence read-out; in the data active means inhibition above about 27%;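 further: 0% = vehicle and 100% = reference inhibitor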
Target sequence (P9WQA3 whole entry, looked up): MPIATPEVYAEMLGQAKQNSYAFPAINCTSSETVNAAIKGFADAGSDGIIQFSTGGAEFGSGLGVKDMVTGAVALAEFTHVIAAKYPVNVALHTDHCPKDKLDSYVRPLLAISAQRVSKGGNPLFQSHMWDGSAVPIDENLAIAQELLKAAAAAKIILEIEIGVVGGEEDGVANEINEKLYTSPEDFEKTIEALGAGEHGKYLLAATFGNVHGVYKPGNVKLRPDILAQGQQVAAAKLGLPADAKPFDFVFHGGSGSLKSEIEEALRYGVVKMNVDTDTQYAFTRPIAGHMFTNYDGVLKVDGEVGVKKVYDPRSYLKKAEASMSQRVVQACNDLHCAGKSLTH
VHR inh abs: inhibitors of human VHR1 phosphatase (DUSP3); recombinant VHR phosphatase, pNPP absorbance; inhibition, % at 13.3 µM; AID 1654; hit rate 0.52% among 290,000; in the data active means inhibition above about 50%
Target sequence (P51452 whole entry, looked up): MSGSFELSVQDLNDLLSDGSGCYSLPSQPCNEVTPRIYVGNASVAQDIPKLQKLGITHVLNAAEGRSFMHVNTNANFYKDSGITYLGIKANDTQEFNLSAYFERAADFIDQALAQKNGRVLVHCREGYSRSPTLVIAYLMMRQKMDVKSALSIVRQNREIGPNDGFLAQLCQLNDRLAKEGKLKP
GDH-TPI counter: counter-screen for M. tuberculosis FBA inhibitors: GDH-TPI coupled enzymes | GDH-TPI coupled enzyme counterscreen, NADH absorbance | hit rate 1.2% among 360,000 | inhibition, % at 4.8 µM | AID 588335;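 further: 0% = DMSO wells and 100% = wells lacking the enzyme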
CCHFV vOTU inh: CCHFV vOTU protease inhibition; Pep-AMC fluorescence; inhibition, % at 11.5 µM; hit rate 0.55% among 370,000; AID 651958; further: 0% = vehicle wells with enzyme and 100% = no enzyme wells
RecA intein inh: blocks M. tuberculosis RecA intein splicing; P9WHJ3; cell-free RecA intein splicing, fluorescence; inhibition, % (test concentration not listed); hit rate 0.75% among 290,000; in the data active means inhibition above about 30%;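 further: 0% = vehicle wells and 100% = reference inhibitor control wells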
Numbers without * were called inactive; . = not tested or not shown; + = active, no number. Unless noted, no stated cut-off is given here; in the data, active means inhibition above about 30%; inactive means the rest.

SMILES	SARS 3CLpro inh	Mtb FBA inh	VHR inh abs	GDH-TPI counter	CCHFV vOTU inh	RecA intein inh
C=CCOc1ccc(C2OC34CCCCC3C(C#N)(C#N)C2(C#N)C(=N)O4)cc1 (stereo unspecified)	-4	58*	20	4	.	-93
CC(=O)c1ccc(NC(=O)/C(=C\c2cccs2)NC(=O)c2ccco2)cc1	-1	-5	5	33*	14	1
O=C(O)c1cc2cc(Cl)cc(Cl)c2oc1=O	11	5	7	10	4	-1
COc1ccccc1/C=C/C=N/NC(=O)CCn1cnc2ccccc21	2	0	1	33*	2	2
COC(=O)Cc1c(C)c2ccc(OC(C)C)cc2oc1=O	-2	+	18	30	-96	0
Cc1oc2c(CN3CCCC3)c(O)ccc2c(=O)c1-c1ccccc1	0	118*	-9	11	.	-6
OCCN1CCN(c2nc(NCc3ccco3)c3ccccc3n2)CC1	-2	7	13	18	1	7
Cc1nc2nc(Cc3ccccc3)[nH]n2c(=O)c1Cc1ccccc1	-4	-2	24	0	11	.
CCOC(=O)c1cc2c(=O)n3ccccc3nc2n(Cc2ccccc2)c1=N	8	79*	21	-6	-58	-243
CCCCC(=O)N(C)c1c(C)nc2ccc(C(=O)NCCN(C)C)cn12	.	2	.	-5	2	.
CCCCCCCCn1ccc(=N)cc1	2	2	1	-2	6	0
CCOC(=O)c1cnc2c(C)cccc2c1NCc1ccco1	1	10	-8	8	-8	2
Cc1ccc(CNC2CCCCC2)s1	0	3	11	5	-2	0
CNc1cncc(-c2ccoc2)n1	.	177*	.	6	-261	.
COc1ccc2cc3c(N)nn(C(=O)c4ccccc4Cl)c3nc2c1	2	-5	6	36*	6	0
COc1ccc2nc(SCC(=O)NC3CCCCC3)[nH]c2c1	-4	0	58*	7	8	.
C[C@H](O)[C@@H]1C(=O)N2CCc3c([nH]c4cccc(-c5ccccc5)c34)[C@@H]2C[C@@H]1N(C)C(=O)Nc1ccccc1	.	.	.	.	-24	.
COc1ccc(Oc2c(C)oc3c(CN(C)C)c(O)ccc3c2=O)cc1	2	43*	18	26	-48	0
COc1ccc(OC)c(-n2c(-c3ccc(S(C)(=O)=O)cc3)cc(C=O)c2C)c1	1	2	-4	11	10	0
CC(NC(=O)C1CCN(Cc2ccc(Oc3ccccc3)cc2)CC1)c1cccc2ccccc12 (stereo unspecified)	.	0	.	10	21	.
O=C(O)c1ccc(/C=N/Nc2nc3ccccc3[nH]2)cc1	-3	2	-12	75*	1	-2
Cc1cccc2cc(C(c3nnnn3C3CCCC3)N3CCOCC3)c(=O)[nH]c12 (stereo unspecified)	2	2	8	16	-8	-3
COc1ccc2c(c1OC)C(=O)OC2CC(=O)c1ccc(N(C)C)cc1 (stereo unspecified)	-7	-8	34	31*	26	-5
CC(C)Oc1ccc(S(=O)(=O)N2CCOCC2)cc1NC(=O)c1ccc(N2CCCC2=O)cc1	4	2	9	0	12	-2
Nc1nc(NCCCN2CCOCC2)nc(Nc2cccc(F)c2)c1[N+](=O)[O-]	-7	-3	-3	51*	10	-2
SMILES	SARS 3CLpro inh	Mtb FBA inh	VHR inh abs	GDH-TPI counter	CCHFV vOTU inh	RecA intein inh
Cc1ccc(NC(=O)/C=C/c2ccco2)nc1	0	0	12	32*	1	-3
Clc1ccc2c(c1)-c1ccccc1C1=NCCN12	.	51*	.	20	-5	.
CC(=O)Nc1sc2c(c1-c1nc3ccccc3s1)CCN(C(C)C)C2	-5	8	12	33*	.	.
COc1ccc(-c2cn3cccnc3n2)cc1NC(=O)C(C)C	-3	25	-6	34*	-22	-4
CCOc1cc(O)c(-c2[nH]ncc2-c2nc(C)cs2)cc1CC	5	0	-2	5	2	1
Cc1nc2c(C)cccc2c2c1CCN2c1ccccc1F	1	113*	-16	10	-179	-23
COc1cccc2cc(-c3nc4ccccc4[nH]3)c(=O)oc12	-1	2	15	31*	9	-45
C[C@@H]1O[C@H](C2CCCC2)Cc2[nH]c(=S)[nH]c(=O)c21	.	.	.	.	5	.
CCOc1ccc(OCC(=O)N2CCC3(CC2)CC(=O)c2ccccc2O3)cc1	.	7	.	8	8	0
CCN1C(=O)/C(=C\N(C(C)=O)c2ccccc2)OC1=S	-4	-2	-22	63*	20	2
CCCCCCCCN1C(=O)[C@@H](CC(=O)N2CCCC2)C[C@@]2(C(=O)OC)C1=C[C@H](C(C)C)O[C@@H]2C1CC1	.	.	.	.	27	.
CC(=O)c1cccc(-c2cnc3c(NC=O)cc(-c4ccc(F)cc4)cn23)c1	.	-2	.	9	14	.
CCc1nc2ccc(C(=O)N(C)CCCN(C)C)cn2c1N(C)C(=O)C1CCCCC1	.	0	.	-4	1	.
Cc1csc(Nc2nc(N)c(C(=O)Nc3cc(Cl)ccc3F)o2)n1	-2	-1	6	13	-7	3
O=c1cc(Nc2ccc3c(c2)OCCO3)[nH]c(=O)n1C1CCCCC1	1	0	5	10	3	-2
O=c1cc(O)nc(SCc2ccccc2)n1-c1ccc(Cl)cc1	4	15	4	3	4	5
CC1CCCCN1C(=O)c1cc2c(=O)n3ccccc3nc2s1 (stereo unspecified)	-4	101*	20	19	-70	-2
COCCNc1oc(COc2cccc(C)c2)nc1C#N	-2	5	-19	10	2	.
COc1ccc(N(CC(=O)Nc2ccccc2OC)S(=O)(=O)c2ccc(NC(C)=O)cc2)cc1	-1	2	12	31*	7	1
COc1ccc2cc3cc(C(=O)NCCCN4CCC(C)CC4)oc3nc2c1	-2	+	23	32*	.	-8
Cc1cc(=O)oc2c3c(cc(OCC(=O)N[C@@H](Cc4ccccc4)C(=O)O)c12)OC(C)(C)CC3	7	+	13	22	-168	0
O=C(/C=C/c1ccccc1Br)c1ccc2c(c1)OCO2	-3	-3	20	4	23	9
